Out of some 1,400 compounds screened, about 560 (40%) were called active. So high a share suggests a set chosen from earlier hits. Some of the results follow. A number with no mark means an inactive call.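 The calls were made as follows: active = mean inhibition over duplicate tests at 10 µM above 50%; inactive = the rest.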

The assay is described as follows: ASC/caspase-1 reporter retest in S. cerevisiae at one dose, specificity check for NALP1 project (AID 488857). The note with it: S. cerevisiae ASC/Caspase-1, beta-galactosidase luminescence, 24 h; at 10 µM; active compounds read high.
On to `O=C1N/C(=N\N=C\c2cccnc2)SC1Cc1ccc(SC(F)F)cc1` (stereo not given), for which the inhibition was 29.8%. On to `CN(C)C(C)(C)C#CCC(c1ccccc1)c1ccccc1`, for which the inhibition is 55% (active). The same measure for `CCSc1nnc(-c2cnn(-c3ccccc3)c2-n2cccc2)n1C`: 34.5%; for `Fc1ccc(NC(=S)N2CCSC2c2cccs2)cc1` (stereo not given): 25.8%; for `O=C(c1cnn2ccccc12)N1CCc2ccccc21`: 57.4% (active). In the case of `O=C(CCl)NC(=O)NC12CC3CC(CC(C3)C1)C2` it was 59.9% (active); in that of `CCOC(=O)c1c(O)c2cc(Cl)ccc2n(CC)c1=O`, 40.3%.

Consider `COc1ccc(-c2[nH]ncc2CN2CCC(OCc3ccccn3)CC2)c(F)c1`, for which the inhibition is 21.9%. The same measure for `Cc1cccc(C)c1OCCNC(=O)CCC(=O)c1ccccc1`: 31.6%. The same measure for `COc1ccc2cnn(-c3ccc(C)cc3)c(=O)c2c1OC`: 44%; for `Cc1cc(Br)ccc1OCCn1ccnc1`: 59.4% (active). In the case of `Cc1cccc(/C(N)=N/OC(=O)c2cccc3ccccc23)c1` it was 52.9% (active); in that of `COc1ccc(C(=O)NCc2ccccc2)cc1S(=O)(=O)N1CCCc2ccccc21`, 39%; in that of `O=C(Nc1ccc(Cl)c(Cl)c1)c1ccncc1`, 44.9%. With `CCOc1ccc(NC(=O)c2cc3c(C)nc4ccccc4c3o2)cc1`, the inhibition is 33.2%.

In the case of `c1csc(CNc2nc3ccccc3n2CCN2CCOCC2)c1`, the inhibition was 35.6%. In the case of `COc1ccc(CNc2cccc(F)c2)cc1Br` it was 72.2% (active). As for `CC1CCN(CCOc2ccc(Cl)c(Cl)c2)CC1`, the inhibition was 56.5% (active).

In the case of `CCOC(=O)Nc1ccc2c(C)cc(=O)oc2c1`, the inhibition is 58.4% (active). In the case of `CN(C)S(=O)(=O)c1ccc(N2CCCC2)c(C(=O)Nc2nc3ccccc3s2)c1` it was 42.1%; in that of `c1ccc(CCNc2nc(-c3cccnc3)cs2)cc1`, 45%. Regarding `CSc1ccc(/C=C/C(=O)c2ccc(O)cc2)cc1`, the inhibition is 81.2% (active). With `Cc1onc(-c2ccccc2Cl)c1C(=O)N1C=CC(C(F)(F)F)=NCC1`, the inhibition was 77.5% (active). As for `Clc1ccc2c(N/N=C/c3ccc(Br)cc3)ccnc2c1`, the inhibition was 55.6% (active). The same measure for `C/C(=N/N=C1\SCC(=O)N1c1ccccc1)c1ccc(C)cc1`: 39.4%.

For the compound `O=C(CN(Cc1ccccc1)S(=O)(=O)c1ccc(S(=O)(=O)N2CCOCC2)cc1)Nc1ccccc1`, the inhibition is 36.3%. Consider `Cc1nc2cc(C(=O)NCc3ccc4c(c3)OCO4)ccc2n1-c1ccc(Br)cc1`, for which the inhibition was 58.9% (active).

For the compound `Cc1c(Cl)c([N+](=O)[O-])nn1Cc1ccc(C(=O)N/N=C\c2ccccn2)o1`, the inhibition is 31.1%. The same measure for `CCOc1ccc(S(=O)(=O)N2c3ccccc3CC2C)cc1` (stereo not given): 52.7% (active); for `CC1CCN(CCOc2ccc(OCc3ccccc3)cc2)CC1`: 59.3% (active). Regarding `N/C(Cc1ccc([N+](=O)[O-])cc1)=N\OC(=O)c1ccccc1Br`, the inhibition is 71% (active). In the case of `Cc1cc(Nc2ccccc2)nn1C(=O)c1ccccc1` it was 58% (active).

Regarding `CCc1ccc(CC(=S)N2CCOCC2)cc1`, the inhibition was 51.4% (active). In the case of `Oc1ccc2ccccc2c1CN1CCN(c2ccccc2)CC1` it was 45.1%; in that of `O=C(/C=C/c1ccccc1Cl)c1ccc[nH]1`, 67.8% (active); in that of `Cc1cc(/C=C2/SC(=S)N(c3ccc([N+](=O)[O-])cc3)C2=O)c(C)n1-c1cccnc1`, 37.3%. In the case of `O=C(c1ccc(COc2ccccc2Br)cc1)N1CCCCC1`, the inhibition is 52.2% (active). The same measure for `CC[N+]1(CC)CC2=Cc3c(ccc4ccccc34)CC2C1` (stereo not given): 35.5%; for `COc1ccccc1C(=O)Nc1ccc(OCc2nnc3c4ccccc4c(C)nn23)cc1`: 45.4%; for `C#CCN(C)CCCOc1ccc(Cl)cc1Cl`: 54% (active). `CCc1ccc(OCC(=O)Nc2ccc(CN3CCCCC3)cc2)cc1`: the inhibition was 55.1% (active).

For the compound `Cc1cc(N/N=C/c2ccccc2)nc(NCc2ccccc2)n1`, the inhibition was 68.2% (active). In the case of `Cc1cc(=O)n2ccccc2c1C#N` it was 15.6%. In the case of `Cc1cc(Nc2ccccc2)nc2cc(O)ccc12` it was 99.1% (active); in that of `CN(C)CCNC(=O)COc1ccc(Cl)cc1Cl`, 28.3%; in that of `Cc1[nH][nH]c(=O)c1C(c1ccc(-c2ccc(Cl)c(Cl)c2)o1)c1c(C)[nH][nH]c1=O`, 39.9%. The same measure for `N#CC(C#N)=C1C=CC=CN1/C(=C\c1ccccc1Cl)C(=O)c1ccccc1`: 17.6%; for `O=C(c1ccc(S(=O)(=O)c2ccccc2)cc1)N1CCCCCC1`: 31.9%; for `Cc1ccc(S(=O)(=O)NCc2ccc(C(=O)NCCCN3CCC(Cc4ccccc4)CC3)cc2)cc1`: 20.4%. As to `COCCNC(=O)CCc1ccc(S(=O)(=O)Nc2ccc(C)cc2)cc1`, the inhibition is 25.9%. `Cc1ccc(/C(N)=N/OC(=O)c2ccc(Cl)cc2Cl)cc1`: the inhibition was 46.2%. Turning to `CCc1ccc(S(=O)(=O)/N=C2/C=C(Sc3ncn[nH]3)C(=O)c3ccccc32)cc1`, the inhibition is 96% (active). As for `CCSc1nnc(NC(=O)c2ccccc2)s1`, the inhibition was 85.4% (active). As to `Cc1c([N+](=O)[O-])c(C(=O)Nc2ccc3c(c2)OCCO3)nn1C`, the inhibition was 24.6%. As to `O=C(CCc1nc2ccccc2s1)Nc1ccccc1`, the inhibition is 80.2% (active). The same measure for `COC(=O)C(Cc1ccccc1)NC(=O)COc1ccc(C(C)(C)C)cc1` (stereo not given): 34.1%; for `CC(=O)c1ccc(NC(=O)Nc2ccc(Cl)cc2)cc1`: 44.4%. In the case of `Cc1ccc(CN2CCN(/N=C/c3ccc(C(F)(F)F)cc3)CC2)c(C)c1` it was 50.5% (active); in that of `O=C(NCCN1C(=O)S/C(=C\c2cccnc2)C1=O)c1cccc(OC(F)F)c1`, 45.1%; in that of `CC(C)C(C(=O)O)N1C(=O)/C(=C/c2cccn2C)SC1=S` (stereo not given), 56.4% (active).

With `Cc1cc(C)c(S(=O)(=O)N(CC(=O)O)CC(=O)O)c(C)c1`, the inhibition was 46%. For the compound `COc1ccc(NC(=O)C2CCN(C(=O)c3ccc(OC)cc3)CC2)cc1`, the inhibition is 26.8%. The same measure for `NC(=O)c1ncc(C(F)(F)F)cc1Oc1ccc(C(F)(F)F)cc1`: 42.5%; for `O=C(Nc1ccc(-c2cn3ccccc3n2)cc1)c1ccco1`: 84% (active). The same measure for `O=C(CON=C1c2ccccc2-c2ccccc21)NC12CC3CC(CC(C3)C1)C2`: 33%; for `CCN(CC)S(=O)(=O)c1ccc(NS(=O)(=O)c2cccs2)cc1`: 29.6%; for `COC(=O)COc1ccc(S(=O)(=O)NCCC2=CCCCC2)cc1Cl`: 40.1%.

Consider `O=c1c2c(C(F)(F)F)cc(C(F)(F)F)nc2[nH]n1-c1ccccc1`, for which the inhibition is 33%. Consider `Cc1ccc(/C=N/Nc2ccnc3cc(Cl)ccc23)c(C)c1`, for which the inhibition is 55% (active). As to `O=S(=O)(/N=C/c1c(O)ccc2ccccc12)c1cccs1`, the inhibition is 20.6%. In the case of `COc1ccccc1NC(=O)c1ccc(C)s1` it was 50.4% (active); in that of `CCc1cccc(OCCN2CCCC2)c1`, 41.1%. `O=C(Cc1ccc(Cl)cc1)Oc1cccc2cccnc12`: the inhibition is 29.8%.

Turning to `O=C1CC(Sc2nnnn2-c2ccccc2)C(=O)N1c1cccc(Cl)c1` (stereo not given), the inhibition is 47.4%. For `Cc1cc(C)cc(Cn2ncc(Cl)c(Cl)c2=O)c1`, the inhibition is 57.6% (active). The same measure for `O=C(/C=C/c1cccs1)c1cc(Br)ccc1OC(=O)N1CCOCC1`: 45.4%; for `CNc1nc(SCc2ccc(C)cc2)nc2c1CCCC2`: 98.4% (active). Take `Cc1ccc(NC(=O)N2CCc3ccccc3C2)cc1`: the inhibition is 69.2% (active). As to `O=C(Nc1ccccc1)Nc1ccc(Br)cc1F`, the inhibition was 73.9% (active). For `O=C(N/N=C/c1ccc2c(c1)OCO2)c1cccs1`, the inhibition was 68.9% (active). In the case of `Cc1ccccc1Nc1cc(C)c2c(O)cccc2n1` it was 77.8% (active); in that of `CCOC(=O)N1CCN(CC(O)COc2ccccc2C(C)(C)C)CC1` (stereo not given), 44.2%. The same measure for `Oc1c(Cl)cc(Cl)c2c1NCCC2`: 64.7% (active); for `CN1/C(=C\C(=O)c2cccs2)C(C)(C)c2ccccc21`: 40%.

Take `COc1ccccc1N1C(=O)C2CCC(c3ccccc3)CC2C1=O` (stereo not given): the inhibition is 27.9%.

With `CCOC(=O)c1sc(NC(=O)Nc2cccc(Cl)c2)cc1C`, the inhibition is 19.4%.

With `COc1ccc2c(c1)CC/C(=C/c1ccco1)C2=O`, the inhibition was 68.5% (active). The same measure for `O=C(O)CC(Cn1cnnn1)c1ccccc1` (stereo not given): 29.3%. On to `CCc1cccc(C)c1NC(=S)NCCc1c(C)[nH]c2ccc(C)cc12`, for which the inhibition is 44.8%.

With `CCOC(=O)c1c(C)[nH]c(C(=O)COC(=O)c2oc3ccccc3c2C)c1C`, the inhibition was 31.9%. As to `CCCCCCCCCCCCCCCCn1cc[n+](CC(C)=O)c1`, the inhibition was 80.2% (active). In the case of `Cc1cccc(/C(N)=N/OC(=O)c2ccc(Cl)cc2Cl)c1` it was 32.9%. In the case of `Cc1cc(=O)oc2cc(OCC(=O)N3CCN(C(=O)c4ccco4)CC3)ccc12`, the inhibition is 30.7%.

For the compound `Cc1nc2c(ccc3c2ccc2nc(C)sc23)s1`, the inhibition was 38.2%. In the case of `CCOC(=O)COc1ccc2ccccc2c1/C=C/[N+](=O)[O-]` it was 99.9% (active); in that of `O=C1CCCc2ccccc2N1Cc1ccc(Cl)cc1Cl`, 31.8%; in that of `C#C[C@]1(O)CC[C@H]2[C@@H]3CCC4=C(CCC(=O)C4)[C@H]3CC[C@@]21C`, 61.3% (active). The same measure for `COc1ccc2cc(/C=N/O)c(Cl)nc2c1`: 55% (active); for `COc1ccc(CC(C)N2CCN(Cc3ccccc3)CC2)c(OC)c1` (stereo not given): 39.7%.

As for `CC1CCCCN1C(=S)Nc1ccc2nc3n(c(=O)c2c1)CCCCC3` (stereo not given), the inhibition was 40.4%.

In general, inhibition refers to the drop in the measured response relative to a control, in per cent.

The record behind these values is PubChem BioAssay AID488857 (Sanford-Burnham Center for Chemical Genomics, 2010).
